Screening data (PubChem BioAssay)
CHX counter: affects cycloheximide protein synthesis inhibition readout, counter-screen. cell reporter, cycloheximide protein synthesis inhibition counterscreen. 12% of 300,000 active. max response, %. AID 2314; in the data active = max response mostly above about 13%, no sharp cut-off; inactive = mostly below about 14%; also: read at 38.3 µM for the half of the compounds with a filed dose; 0% is about no effect
VACV Venus inh: vaccinia inhibition (Venus reporter). Vaccinia virus Venus reporter expression, fluorescence. AID 720580. 0.46% of 330,000 active. Potency, µM (doses to about 36.5 µM), for inactives: at the highest dose activity change, negative = inhibition, most hits filed as inhibitors; calls by dose curve; tested in A549 cells; also: potency is read from the fitted curve at half-maximal effect; % is scaled to controls: 0 for no effect and ±100 for the full control effect; nearly all actives have a fitted effect of over 30% in size
Shiga toxin inh: inhibitors of Shiga toxin in Vero cells; 9.2% of 290,000 active; AID 2315; inhibition, % at 38.7 µM; Vero cells, Shiga toxin protein synthesis inhibition reporter; in the data active = inhibition mostly above about 28%, no sharp cut-off; inactive = mostly below about 43%; also: 0% is about no effect
VACV mCherry inh: inhibitors of vaccinia virus infection (mCherry reporter signal); Vaccinia virus mCherry reporter infection, fluorescence; Potency, µM (highest dose often 36.5 µM), for the others: at the highest dose activity change, negative = inhibition, most hits filed as inhibitors; 0.63% of 310,000 active; AID 720579; calls by dose curve; tested in A549 cells; also: potency is read from the fitted curve at half-maximal effect; % is scaled to controls: 0 for no effect and ±100 for the full control effect; nearly all actives have a fitted effect of over 35% in size
LASV entry inh: Lassa virus entry inhibition | Lassa virus pseudotype entry inhibition, cell reporter | Potency, µM (top dose mostly 37.9 µM), inactives show at the highest dose activity change, negative = inhibition, usual class: inhibitors | 1.2% of 300,000 active | AID 540256; calls by dose curve; tested in HEK293 cells; also: potency is read from the fitted curve at half-maximal effect; % is scaled to controls: 0 for no effect and ±100 for the full control effect; nearly all actives have a fitted effect of over 50% in size
Marburg entry inh: blocks Marburg virus binding to or entry into cells; 1.8% of 300,000 active; Potency, µM (doses to about 37.8 µM), without a hit: top-dose activity change, negative = inhibition, most hits filed as inhibitors; AID 540276; Marburg virus pseudotyped entry inhibition, cell reporter; calls by dose curve; tested in HEK293 cells; also: potency is read from the fitted curve at half-maximal effect; % is scaled to controls: 0 for no effect and ±100 for the full control effect
Numbers without * were called inactive; i = inactive; ? = inconclusive; nt = no result given; + = active, no number; ! = not confirmed by another sample; [ ] = another dose, or the depositor's remark. The full list was thinned out, with hits kept by preference.

SMILES | CHX counter | VACV Venus inh | Shiga toxin inh | VACV mCherry inh | LASV entry inh | Marburg entry inh
CC(C)C[C@H]1COC(c2ccc(Br)cc2)=N1 | 39* | nt | + | nt | nt | nt
O=C(c1ccc(Br)o1)N1CCN(c2ccc(F)cc2)CC1 | -2 | -15% | -8 | -5% | -1% | -17%
Cc1ccc(-c2nc3sc(CCNC(=O)c4ccco4)c(C)n3n2)cc1 | nt | -14% | nt | -18% | -16%[46.1 µM] | nt
CC(=O)Nc1cccc(NC(=S)Nc2cccc(Cl)c2Cl)c1 | 1 | -2% | -9 | -9% | -1% | 19%[46.1 µM]
Cc1ccc(/C=N/N2CCN(c3ccccn3)CC2)cc1 | 47* | -1% | 64* | -14% | ? | 16%[46.1 µM]
CCCC(=O)NC(c1ccc(N(C)C)cc1)c1ccc2cccnc2c1O (stereo not drawn) | 6 | ? | 9 | ? | ? | ?
Cc1c(C(=O)N2CCC(C)CC2)c(S(=O)(=O)NCc2ccc(Cl)cc2)c(C)n1C | nt | -8% | nt | -8% | 4%[46.1 µM] | nt
Oc1csc(Cc2nc(-c3ccc(Br)cc3)cs2)n1 | 38* | 1% | 130* | ? | -6% | 13%[46.1 µM]
CC(=O)Nc1cccc(NC(=O)c2ccc3[nH]c(C)c(C)c3c2)c1 | 20* | -10% | 56* | -18% | ? | -5%[46.1 µM]
COc1ccc(Br)cc1C(=O)NC(=S)Nc1ccc(CN2CCOCC2)cc1 | 10 | -24% | 3 | -14% | 5%[46.1 µM] | ?
Cc1oc(-c2ccccc2NC(=O)c2ccccc2)nc1CNC(=O)c1c(-c2ccccc2)noc1C | nt | -16% | nt | -19% | nt | nt
NC(=O)C1CCCN(C(=O)CCc2nnc(C3(c4ccc(Cl)cc4)CCC3)o2)C1 (stereo not drawn) | 2 | -13% | 11 | i | 3% | 12%
CN1C[C@H](C(=O)N[C@@]2(C)O[C@@]3(O)C4CCCN4C(=O)C(Cc4ccccc4)N3C2=O)C[C@H]2c3cccc4[nH]cc(c34)C[C@H]21 (stereo partly drawn) | nt | -15% | nt | -21% | nt | nt
O=C(NCc1ccccc1)c1ccc(Cl)nc1 | 40* | -5% | 70* | -6% | -6% | ?
C=CCOc1ccc(CNC(C)(C)C)cc1OC | -1 | -7% | -4 | -20%[1.46 µM] | -3% | -10%
C[C@H]1c2cccc(O)c2C(O)=C2C(=O)[C@]3(O)C(O)=C(C(N)=O)C(=O)[C@@H](N(C)C)[C@@H]3[C@@H](O)[C@@H]21 | 10*! | ? | -6 | -10% | 11% | 4%
Cc1cccc(/C=N/NC(=O)c2c(-c3ccccc3)noc2C)c1O | -3 | -28% | -13 | 0.56µM* | -22%[46.1 µM] | ?
O=C(CCC(=O)N1CCOCC1)c1ccc(F)cc1 | 24* | -5% | 55* | i | -6% | -14%[46.1 µM]
CCOC(=O)c1csc(N/N=C2\CCc3ccccc32)n1 | 31* | -17% | 38* | ? | 18%[46.1 µM] | 10%[46.1 µM]
Cc1cccc(Cn2cc(C=O)c3ccccc32)c1 | -1 | -13% | -4 | i | ? | ?
c1ccc2c(c1)sc1ccccc12 | nt | -8% | nt | -7% | nt | nt
O=C(N/N=C/c1cccc(OCc2ccccc2)c1)c1cccs1 | 30* | nt | 75* | nt | 5% | 10%
O=C1CC(/C=C/c2ccccc2)=Nc2ccccc2N1 | 30* | nt | 58* | nt | nt | nt
COC(=O)c1ccc(C2NC(c3ccc4c(c3)OCO4)=CC(c3ccccc3O)N2)cc1 (stereo not drawn) | nt | -18% | nt | -26% | nt | nt
Cc1nc(C(=O)N2CCc3c([nH]c4ccccc34)C2c2ccccn2)cs1 (stereo not drawn) | 5 | -4% | 80* | ? | -29%[46.1 µM] | -30%[46.1 µM]
SMILES | CHX counter | VACV Venus inh | Shiga toxin inh | VACV mCherry inh | LASV entry inh | Marburg entry inh
COc1cccc(C(=O)Nc2ccc3c(c2)CCCN3C(=O)c2cccs2)c1OC | 26* | -14% | 49* | -7% | ? | nt
COc1ccc(C(=O)Nc2cccc(/C(C)=N\NC(=O)c3ccoc3C)c2)cc1OC | 45* | -4% | 60* | -24% | ? | 16%[46.1 µM]
COc1cccc(C(=O)N(C)C(C)c2nc3ccccc3s2)c1 (stereo not drawn) | 4 | -6% | 1 | 1% | -16%[46.1 µM] | 1%[46.1 µM]
Nc1nnc(N2CCCCC2)s1 | -4 | nt | 10 | nt | 12% | 3%
COCCn1c(SCC(=O)Nc2cccnc2Cl)nc2ccccc2c1=O | nt | -6% | nt | i | 8% | -6%
COCCC(=O)N1CCc2c([nH]c3ccccc23)C1C(C)(C)C (stereo not drawn) | 11 | -5% | 41 | -15% | 7%[46.1 µM] | -19%[46.1 µM]
CC(C)N1CCc2c(sc(NC(=O)C3CCCCC3)c2C(N)=O)C1 | -4 | 13µM* | -10 | ? | nt | nt
Cc1ccsc1C(=O)OCC(=O)NCCC1=CCCCC1 | 22* | -2% | 35 | -19% | -1% | 17%
COc1ccc(-c2nc(NCCN(C)C)nc3ccsc23)c(C)c1 | nt | 0% | nt | -6% | nt | nt
COC(=O)CSc1nnc(NC(=O)c2ccc3c(c2)OCO3)s1 | -2 | nt | -7 | nt | nt | nt
Cc1sc2nc3ccc(N4CCCC4)nn3c(=O)c2c1C | 8 | ? | 7 | ? | nt | nt
Fc1ccc(NC(=S)Nc2cccc3ccccc23)cc1 | 42* | nt | 70* | nt | nt | nt
COCCNC(=O)CN(Cc1ccc2c(c1)OCO2)C(=O)CCC(=O)Nc1nccs1 | -1 | 0% | -10 | -9% | 23% | 1%
CC(C)c1ccc(-n2c(-c3ccccc3)c[n+]3c2CCc2ccccc2-3)cc1 | -1 | ? | -4 | ? | 3.2µM* | ?
Cc1nnc(SCC(=O)Nc2ccc3c(c2)OCCO3)s1 | 2 | nt | 29 | nt | -3% | 5%
CC(Sc1nc2ccc(C(=O)c3ccccc3)cc2[nH]1)C(=O)O (stereo not drawn) | -1 | -16% | 11 | -4% | -3% | ?
CCOc1ncccc1C(=O)N1CCN(c2ccc(C(F)(F)F)cn2)CC1 | -2 | -15% | 2 | -16% | -9% | 22%[46.1 µM]
CC(=O)N1c2ccc(S(=O)(=O)Nc3ccc(Cl)cc3C)cc2CC1C (stereo not drawn) | nt | -26% | nt | -21% | -18%[46.1 µM] | nt
CSc1nnc(CNC(=O)/C=C/c2ccccc2Cl)n1-c1ccc(F)cc1 | nt | 0% | nt | i | nt | nt
COCCn1c(=S)[nH]c2cc(C(=O)N3CCN(Cc4ccc5c(c4)OCO5)CC3)ccc2c1=O | 1 | nt | -4 | nt | ? | 6.5µM*
CCc1n[n+](CC(=O)c2ccccc2)c(N)s1 | 22* | -12% | 53 | -11% | 7.9µM* | ?
O=C(N/N=C/c1c[nH]c2ccccc12)c1ccc(Br)cc1 | 32* | -22% | 54* | -21% | -23%[46.1 µM] | ?
Nc1cc(=O)n(Cc2ccco2)c(=S)[nH]1 | nt | -10% | nt | -18% | nt | nt
CC1=NOC(=O)/C1=C/c1ccc2c(c1)OCO2 | 1 | -4% | -13 | i | nt | nt
CCOc1ccc(NC(=O)CSc2nnc(CNC(=O)C34CC5CC(CC(C5)C3)C4)n2CC)cc1 | nt | -6% | nt | 1% | -10%[46.1 µM] | -6%[46.1 µM]
Cc1cc(C)cc(N2CC(c3nnc(NC(=O)c4ccco4)s3)CC2=O)c1 (stereo not drawn) | nt | -13% | nt | -7% | -5%[46.1 µM] | -17%[46.1 µM]
c1ccc(-c2csc(-c3ccncc3)n2)cc1 | 31* | 4% | 55* | ? | 26% | -20%[46.1 µM]
CC(C)C(=O)NC(=S)Nc1sc2c(c1C(N)=O)CCCC2 | 25* | ? | 36* | -15% | 1% | ?
CCCCOc1ccc(C(=O)NCC2(c3ccc(OC)cc3)CCOCC2)cc1 | 5 | -2% | -1 | -15% | 2.8µM* | ?
